According to the supplement of paper PMC11537057:
Counter-ions that a name gives are not always drawn. Screen size: about 1,700 compounds; about 15 (0.9%) showed activity.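 Rule for the calls: active = infection cut by 80% or more with cell growth above 90% in both runs; inactive = the rest.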 What follows is part of a selection rich in actives, with near analogues and random picks from the rest.

Test system: HSV-1 strain 17 YFP-ICP4 in A549
Assay: HSV-1 infection relative to DMSO (ICP4-YFP per H2B-RFP signal); higher = more viral infection (less antiviral activity), active = hit call of the paper
Conditions: 10 µM; 48 h; MOI: 0.1
Description: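 Selleck FDA-approved library (L1300) screened in duplicate at 10 µM on A549 H2B-mRuby cells in 384-well plates, infected with HSV-1 strain 17 YFP-ICP4 at MOI 0.1 one hour before drug addition. Imaged after 2 days at 37°C. Cell growth (H2B-RFP) and infection (ICP4-YFP) are expressed as % of DMSO-treated wells. Hits: growth >90% and infection <20% of DMSO.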

Structure (SMILES)	HSV-1 infection
CC(C)C(Br)C(=O)NC(N)=O (stereo unspecified) [Bromisoval]	117% (inactive)
N#Cc1ccc(Oc2ccc3c(c2)COB3O)cc1 [Crisaborole (AN2728)]	95.1% (inactive)
CNC(C)Cc1ccccc1OC (stereo unspecified) [Methoxyphenamine Hydrochloride]	110% (inactive)
Nc1nc(CC(=O)Nc2ccc(CCNC[C@H](O)c3ccccc3)cc2)cs1 [Mirabegron]	104% (inactive)
O=C(O)CCn1c2c(c3ccccc31)C[C@H](NS(=O)(=O)c1ccc(F)cc1)CC2 [Ramatroban]	96.2% (inactive)
O=C(NC[C@H](O)CO)c1ccncc1Nc1ccc(I)cc1F	34.8% (inactive)
CC[C@H](C)[C@@H]1NC(=O)[C@H](Cc2ccc(O)cc2)NC(=O)[C@@H](N)CSSC[C@@H](C(=O)N2CCC[C@H]2C(=O)N[C@@H](CC(C)C)C(=O)NCC(N)=O)NC(=O)[C@H](CC(N)=O)NC(=O)[C@H](CCC(N)=O)NC1=O [Oxytocin (Syntocinon)]	82.7% (inactive)
CCS(=O)(=O)N1CCN(c2ccc(Nc3ncc(C(N)=O)c(NC4CC4)n3)cc2)CC1	25.3% (inactive)
CC(C)C[C@H](NC(=O)CNC(=O)[C@H](Cc1ccc(O)cc1)NC(=O)[C@H](CO)NC(=O)[C@H](Cc1c[nH]c2ccccc12)NC(=O)[C@H](Cc1cnc[nH]1)NC(=O)[C@@H]1CCC(=O)N1)C(=O)N[C@@H](CCCNC(=N)N)C(=O)N1CCC[C@H]1C(=O)NCC(N)=O [Gonadorelin Acetate]	117% (inactive)
NCC(=O)O [Glycine]	95.8% (inactive)
CCCN(CCc1cccs1)[C@H]1CCc2c(O)cccc2C1 [Rotigotine]	27.9% (inactive)
CCCCCCCN(CC)CCCC(O)c1ccc(NS(C)(=O)=O)cc1 (stereo unspecified) [Ibutilide Fumarate]	84.3% (inactive)
O.O.O.O=C([O-])C1[O][Sb]2[O]C(=O)C([O]2)C(C(=O)[O-])[O][Sb]2[O]C(=O)C1[O]2.[K+].[K+] (stereo unspecified) [Antimonyl potassium tartrate trihydrate]	80.2% (inactive)
COC(=O)C1=C(C#N)NC(C)=C(C(=O)OC(C)C)C1c1cccc([N+](=O)[O-])c1 (stereo unspecified) [Nilvadipine]	95.1% (inactive)
Cc1onc(-c2c(F)cccc2Cl)c1C(=O)N[C@@H]1C(=O)N2[C@@H]1SC(C)(C)[C@@H]2C(=O)O [Flucloxacillin sodium]	114% (inactive)
O=C(Nc1cccc2c(=O)cc(-c3nnn[nH]3)oc12)c1ccc(OCCCCc2ccccc2)cc1 [Pranlukast]	79.1% (inactive)
